For 70 molecules, inhibition results are on record in PubChem BioAssay.

A number with no mark means an inactive call. Calls of active or inactive are those of the source.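 The calls were made as follows, unless noted: active = mean inhibition above 46.68%, the untreated control wells mean plus 3 SD; inactive = the rest.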

Assay [1] concerns the target Nuclear receptor coactivator 1 (Homo sapiens) (UniProt Q15788). The assay is described as follows: NCOA1 GAL4-fusion reporter inhibition – cell-based, luminescence, quadruplicate, confirmation (AID 588820).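 Also: 0% = DMSO wells and 100% = gossypol 36 µM treated wells.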 The note with it: HEK293 GAL4-SRC1 luciferase reporter, at 3.6 µM, hits give high values.
Assay [2] can be described thus: repression of VP16-driven luciferase reporter – cell-based, luminescence, high throughput, counter-screen for SRC1 inhibitor project (AID 588824; in the data active = inhibition above about 25%). The note with it: cell-based VP16 transactivation luciferase luminescence; at 3.6 µM; hits give high values. (In general: A reporter such as luciferase makes a cellular process visible.)

Sequence of Nuclear receptor coactivator 1 (Homo sapiens) (Q15788 whole entry, looked up, the tested form may be a part): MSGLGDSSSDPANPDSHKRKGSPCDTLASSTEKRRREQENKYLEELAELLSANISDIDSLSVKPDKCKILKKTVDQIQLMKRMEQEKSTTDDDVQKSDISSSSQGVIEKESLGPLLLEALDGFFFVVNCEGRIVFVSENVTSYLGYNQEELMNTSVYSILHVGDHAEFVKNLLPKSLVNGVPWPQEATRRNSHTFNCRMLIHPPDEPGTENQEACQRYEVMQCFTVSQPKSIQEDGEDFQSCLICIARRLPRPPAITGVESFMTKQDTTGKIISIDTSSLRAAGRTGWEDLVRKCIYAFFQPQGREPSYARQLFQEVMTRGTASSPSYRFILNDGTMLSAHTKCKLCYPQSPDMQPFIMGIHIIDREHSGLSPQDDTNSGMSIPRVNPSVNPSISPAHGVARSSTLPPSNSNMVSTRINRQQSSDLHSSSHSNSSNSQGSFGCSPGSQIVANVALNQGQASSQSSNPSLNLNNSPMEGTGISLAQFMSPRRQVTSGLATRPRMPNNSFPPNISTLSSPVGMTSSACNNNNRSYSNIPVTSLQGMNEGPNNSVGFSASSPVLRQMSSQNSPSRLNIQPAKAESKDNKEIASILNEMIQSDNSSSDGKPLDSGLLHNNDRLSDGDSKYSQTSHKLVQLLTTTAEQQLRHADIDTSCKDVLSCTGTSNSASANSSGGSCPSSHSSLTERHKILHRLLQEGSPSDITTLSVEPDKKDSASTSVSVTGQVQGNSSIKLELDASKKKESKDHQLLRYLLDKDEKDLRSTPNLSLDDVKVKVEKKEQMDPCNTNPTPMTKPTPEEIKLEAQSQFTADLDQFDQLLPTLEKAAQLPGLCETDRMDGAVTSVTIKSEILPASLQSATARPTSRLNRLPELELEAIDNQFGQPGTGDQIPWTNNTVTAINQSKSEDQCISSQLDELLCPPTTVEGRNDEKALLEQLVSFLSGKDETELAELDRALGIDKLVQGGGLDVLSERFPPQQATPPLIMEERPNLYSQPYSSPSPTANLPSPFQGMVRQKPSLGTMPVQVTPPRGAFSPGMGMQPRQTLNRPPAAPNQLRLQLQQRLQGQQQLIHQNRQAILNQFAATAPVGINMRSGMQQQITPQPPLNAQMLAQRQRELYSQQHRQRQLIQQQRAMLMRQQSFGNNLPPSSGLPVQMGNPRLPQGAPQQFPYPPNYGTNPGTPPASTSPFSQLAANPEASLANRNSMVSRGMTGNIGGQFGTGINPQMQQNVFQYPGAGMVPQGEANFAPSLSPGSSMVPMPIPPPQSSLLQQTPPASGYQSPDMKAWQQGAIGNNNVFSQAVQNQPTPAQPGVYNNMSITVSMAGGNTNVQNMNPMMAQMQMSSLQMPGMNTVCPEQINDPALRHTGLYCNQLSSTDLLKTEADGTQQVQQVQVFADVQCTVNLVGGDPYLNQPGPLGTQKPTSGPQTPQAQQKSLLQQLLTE

The inhibition is the relative decrease from the control value, in per cent. As to `CCN1CCN(S(=O)(=O)c2cc(OCC(=O)NC3CCCCC3)c(C)cc2Cl)CC1`, the inhibition was -7.06% in assay [1] and 31.1% (active) in assay [2].

Regarding `COc1ccc(-c2cc(=O)oc3c(C)c(O)c(CN(C)C)cc23)cc1`, the inhibition in assay [1] was 17.5%; in assay [2], 18.4%.

Consider `CCOc1ccc(CCNC(=O)COC(=O)c2cc(OC)c(OC)cc2[N+](=O)[O-])cc1OCC`, for which the inhibition was -11.8% in assay [1] and -2.67% in assay [2].

As to `CCC1CCCCN1C(=O)CSc1nc(N)cc(=O)[nH]1` (stereo not given), the inhibition in assay [1] was -15.7%; in assay [2], -3.43%.

In the case of `Cc1cccc(N2CCN(C(=O)CSc3nc4ccccc4nc3N3CC(C)OC(C)C3)CC2)c1C` (stereo not given), the inhibition was -26.1% in assay [1] and 12.3% in assay [2].

Turning to `O=C(Nc1ccc(F)cc1F)c1c(C(F)(F)F)ccnc1Oc1cccc(C(F)(F)F)c1`, the inhibition in assay [1] was -2.06%; in assay [2] it was -3.8%.

As for `COc1ccccc1NC(=O)CN(c1ccccc1)S(=O)(=O)c1ccccc1`, the inhibition was -16.7% in assay [1] and -7.82% in assay [2].

On to `C=CCc1cccc(/C=N/NC(=O)C(C)Nc2ccc(C)cc2)c1O` (stereo not given), for which the inhibition is 6.49% in assay [1] and 8.01% in assay [2].

As to `CC(C)Nc1ccc(Nc2ccnc3cc4ccccc4cc23)cc1`, the inhibition in assay [1] is 29.3%; in assay [2] it was 38% (active).

With `Cc1ccc(S(=O)(=O)Nc2c(NC3CCCCC3)c3ccccc3oc2=O)c(C)c1`, the inhibition in assay [1] was 15.7%; in assay [2], 13.5%.

Consider `Cc1cccc(C)c1NC(=O)CNC(=O)Cc1c[nH]c2ccccc12`, for which the inhibition in assay [1] is -0.57%; in assay [2] it was -1.35%.

Take `CCC1(c2ccc(F)cc2)NC(=O)N(CC(=O)NCC(=O)Nc2cccc(C)c2C)C1=O` (stereo not given): the inhibition in assay [1] was 6.24%; in assay [2], 6.8%.

In the case of `Cc1ccccc1C(=O)/C(C#N)=N/Nc1c(C)n(C)n(-c2ccccc2)c1=O`, the values for the inhibition in assay [1] and in assay [2] were 34.3% and 21.1%, respectively.

`COC(=O)N(NC(=O)C(O)(CCC(C)C)CCC(C)C)c1ccccc1`: the inhibition was 16.2% in assay [1] and 11.5% in assay [2].

`COCCn1cnc2c1c(=O)n(Cc1ccccc1C#N)c(=O)n2Cc1ccccc1`: the results for the inhibition in assay [1] and in assay [2] were -22.2% and 1.6%, respectively.

For `Nc1ccn(C2OC(CO)C(O)C2O)c(=O)n1` (stereo not given), the inhibition is 24.8% in assay [1] and 20.1% in assay [2].

For the molecule `Cc1ccc(C2/C(=C(\O)c3ccc4c(c3)OCCO4)C(=O)C(=O)N2Cc2cccnc2)cc1` (stereo not given), the inhibition in assay [1] was -15.5%; in assay [2], -9.56%.

Consider `O=C(Nc1nc(-c2ccccn2)cs1)c1cccc(S(=O)(=O)N2CCOCC2)c1`, for which the values for the inhibition in assay [1] and in assay [2] were 25% and 20%, respectively.

In the case of `C/C(=N\NC(=O)C(C)Oc1ccc([N+](=O)[O-])cc1)c1ccccn1` (stereo not given), the inhibition was -226% in assay [1] and 45.6% (active) in assay [2].

In the case of `CC(C)OCCCn1c(=O)c2ccccc2n2c(CCC(=O)N3CCN(c4ccccn4)CC3)nnc12`, the inhibition in assay [1] was -22.8%; in assay [2], -9.58%.

Turning to `CC1Cc2ccccc2N1S(=O)(=O)c1cccc(C(=O)N2CCN(c3ncccn3)CC2)c1` (stereo not given), the inhibition in assay [1] is 16.5%; in assay [2], 77.4% (active).

On to `COc1ccc(OCCN2CCN(C(=O)c3ccc(OC(F)F)c(OC)c3)CC2)cc1`, for which the inhibition in assay [1] was 2.42%; in assay [2], 2.73%.

Turning to `Cc1ccc(OCCN2CCN(C(=O)CCC(=O)Nc3nnc(CC(C)C)s3)CC2)cc1`, the inhibition in assay [1] is 2.56%; in assay [2], 11.8%.

As to `COC(=O)C(C)NC(=O)C12CC3CC(C1)CC(c1ccc(C)cc1)(C3)C2` (stereo not given), the inhibition was -5.33% in assay [1] and 4.73% in assay [2].

For the molecule `COc1ccccc1NC(=O)NC1(C(=O)N2CCCCC2)CCCCC1`, the inhibition in assay [1] was 4.76%; in assay [2], 10.3%.

As for `COc1ccc(-c2nnc(NC(=O)CSc3ccccc3)s2)cc1OC`, the figures for the inhibition in assay [1] and in assay [2] were 1.2% and -8.89%, respectively.

For the molecule `CC(C)Oc1ccccc1NC(=O)CSc1nc2ccccc2c(=O)n1C`, the figures for the inhibition in assay [1] and in assay [2] were -5.84% and 13.4%, respectively.

Take `COc1ccc(S(=O)(=O)N2CCOC23CCN(S(=O)(=O)c2ccc(Cl)cc2)CC3)cc1`: the inhibition in assay [1] is -7.54%; in assay [2], -6.07%.

As to `CCOC(=O)c1ccc(NC(=O)c2ccc(CN3CCc4ccccc4C3)cc2)cc1`, the inhibition was -48.8% in assay [1] and 30.4% (active) in assay [2].

With `Cc1ccc2cc3cc(C(=O)NCc4ccco4)oc3nc2c1`, the inhibition in assay [1] is -10%; in assay [2], 36% (active).

Regarding `S=C(NC1CCCCC1)N1CCOCCOCCN(C(=S)NC2CCCCC2)CCOCCOCC1`, the inhibition is 7.13% in assay [1] and 7.75% in assay [2].

Turning to `CCNc1nc(NC(C)(C)C)nc(N2CCCCC2)n1`, the inhibition in assay [1] was 8.01%; in assay [2], 12.6%.

In the case of `CCCCCCCC[n+]1c(C)n(-c2ccccc2)c2ccc(NC(C)=O)cc21`, the inhibition was 15.6% in assay [1] and 19.2% in assay [2].

For `O=c1[nH]c(CSc2nc3ccccc3o2)nc2c1cnn2-c1ccccc1`, the inhibition in assay [1] is -22.6%; in assay [2], 4.42%.

In the case of `NS(=O)(=O)c1ccc(Nc2nc(-c3cccnc3)cs2)cc1`, the inhibition was 15.8% in assay [1] and 11.7% in assay [2].

As to `O=S(=O)(c1cccc(C(F)(F)F)c1)N1c2ccccc2-n2cccc2C1c1cccnc1` (stereo not given), the inhibition in assay [1] is 12.9%; in assay [2], 17.7%.

`Cc1cc[n+](CC(=O)Nc2cccc(C)c2)cc1`: the inhibition in assay [1] was -8.15%; in assay [2], 1.99%.

On to `O=C(Nc1ccccc1N1CCOCC1)c1ccc(N2CCOCC2)c([N+](=O)[O-])c1`, for which the inhibition in assay [1] is -19.5%; in assay [2], -16.2%.

For the molecule `OC(CN1CCN(c2cccc(Cl)c2)CC1)c1ccccc1` (stereo not given), the inhibition in assay [1] is -16.2%; in assay [2], -6.51%.

As for `CCN(C(=O)c1ccc(S(=O)(=O)N2CCC(C)CC2)cc1)C1CCS(=O)(=O)C1` (stereo not given), the values for the inhibition in assay [1] and in assay [2] were -0.29% and 2.08%, respectively.

`O=c1c2ccccc2cnn1Cc1n[nH]c(=S)n1C1CC2CCC1C2` (stereo not given): the inhibition in assay [1] is 8.04%; in assay [2], -8.54%.

Turning to `CCC(C)C(=O)Nc1nc(C)c(-c2csc(Nc3cc(Cl)ccc3OC)n2)s1` (stereo not given), the inhibition in assay [1] is -14.5%; in assay [2], -1.24%.

As for `Cc1nc2ccccn2c1-c1ccnc(=S)[nH]1`, the inhibition was 31.1% in assay [1] and 11.1% in assay [2].

For the molecule `Cc1ccc(S(=O)(=O)N(C)C)cc1NC(=O)COC(=O)CCC1CCCC1`, the results for the inhibition in assay [1] and in assay [2] were 8.06% and 5.41%, respectively.

Turning to `Cc1ccccc1N(C(=O)c1csnn1)C(C(=O)NC1CCCCC1)c1ccncc1` (stereo not given), the inhibition in assay [1] was -16%; in assay [2], -5.53%.

For the molecule `COc1ccc(C(=O)n2cc(C(=O)c3cc(C)ccc3O)cn2)cc1OC`, the inhibition was -3.44% in assay [1] and -0.92% in assay [2].

Take `CCC(C(=O)OCC(=O)Nc1cc(Cl)cc(Cl)c1)c1ccccc1` (stereo not given): the results for the inhibition in assay [1] and in assay [2] were -0.98% and -3.53%, respectively.

Take `CCOc1ccc(-c2cc(C(=O)Nc3ccc(C)c(NS(C)(=O)=O)c3)[nH]n2)c(C)c1`: the inhibition in assay [1] is -14%; in assay [2], 5.47%.

Take `Cc1c(C(=O)NCC2COc3ccccc3O2)oc2ccc(S(=O)(=O)N3CCOCC3)cc12` (stereo not given): the figures for the inhibition in assay [1] and in assay [2] were -7.47% and 15.8%, respectively.

In the case of `Cc1nc(N/N=C/c2ccc(O)cc2O)cc(N2CCOCC2)n1`, the inhibition is -26.5% in assay [1] and -14.6% in assay [2].

As for `COc1ccc(C2CC(c3ccc(Br)cc3)=NN2C(=O)CSC2=NCCS2)cc1` (stereo not given), the inhibition in assay [1] is 7.19%; in assay [2], 10.6%.

For the molecule `COc1ccccc1OCCC(=O)OCC(=O)NC(C)c1ccccc1` (stereo not given), the inhibition in assay [1] is -8.57%; in assay [2] it was -18.5%.

On to `COc1cc2c(cc1OC)CN(C(=O)c1cc(S(=O)(=O)N3CCOCC3)ccc1C)CC2`, for which the inhibition in assay [1] was 1.45%; in assay [2], 7.41%.

In the case of `O=C(Nc1ccc(Cc2ccncc2)cc1)c1ccc(S(=O)(=O)N2CCOCC2)cc1`, the values for the inhibition in assay [1] and in assay [2] were -12.7% and 9.65%, respectively.

As to `COCCn1c(C)cc(/C=C2/NC(=O)N(c3cccc(Cl)c3)C2=O)c1C`, the inhibition in assay [1] was -34.5%; in assay [2], -40.5%.

For the molecule `COc1ccc(OC)c(S(=O)(=O)NCC(c2ccc3c(c2)OCO3)N2CCOCC2)c1` (stereo not given), the inhibition in assay [1] is -16.7%; in assay [2], -6.55%.

Consider `O=C1c2cccc(NCCCNCCO)c2C(=O)c2cccc(NCCCNCCO)c21`, for which the inhibition was 7.28% in assay [1] and 16.3% in assay [2].

Regarding `CC(C(=O)Nc1ccon1)N1C(=O)c2ccccc2S1(=O)=O` (stereo not given), the inhibition is -3.82% in assay [1] and 11.8% in assay [2].

In the case of `CC(C)(C)c1cc(C(=O)C[n+]2ccc(C(=O)NCCCO)cc2)cc(C(C)(C)C)c1O`, the figures for the inhibition in assay [1] and in assay [2] were -6.91% and -12.9%, respectively.

Consider `COc1ccc(S(=O)(=O)N(C)c2ccc(C(=O)NCc3ccco3)cc2)cc1OC`, for which the inhibition in assay [1] was -12.2%; in assay [2], -0.34%.

With `O=C1NC(=S)N/C1=C/c1ccc2c(c1)OCO2`, the figures for the inhibition in assay [1] and in assay [2] were 10.2% and 16.3%, respectively.

On to `COc1ccc(C2c3cc(OC)c(OC)cc3CCN2S(C)(=O)=O)cc1OC` (stereo not given), for which the inhibition is 9.85% in assay [1] and 9.73% in assay [2].

For `Cc1ccc(C(=O)NCCn2cc(SCC(=O)Nc3cc(C)on3)c3ccccc32)cc1`, the values for the inhibition in assay [1] and in assay [2] were 0.49% and -11.3%, respectively.

On to `COc1ccccc1CNC(=O)Cn1nnnc1CN(C)C(C)C`, for which the results for the inhibition in assay [1] and in assay [2] were -0.61% and 9.79%, respectively.

Turning to `CCc1c(C)nc2c(C)cccc2c1SCCC#N`, the inhibition is 24.9% in assay [1] and 8.27% in assay [2].

As to `CS(=O)(=O)c1ccc(NC(=O)CCN2C(=O)C3CCCCC3C2=O)cc1` (stereo not given), the inhibition was -9.83% in assay [1] and -10.5% in assay [2].

With `O=C1Nc2cc(C(=O)NCC3CCCO3)ccc2S/C1=C/c1ccccc1F` (stereo not given), the inhibition in assay [1] was -7.31%; in assay [2], -5.02%.

`COc1ccc(-c2csc(NC(=O)c3ccccc3NS(=O)(=O)c3ccc(C)cc3)n2)cc1`: the inhibition was 19.3% in assay [1] and 30.8% (active) in assay [2].

In the case of `COc1ccccc1CNC(=O)C1CCCN(S(=O)(=O)c2cccc3nsnc23)C1` (stereo not given), the inhibition in assay [1] is -23.4%; in assay [2], -0.08%.

`CN(CC(=O)Nc1c(Cl)cccc1Cl)C(=O)CNC(=O)c1ccc2ccccc2c1`: the values for the inhibition in assay [1] and in assay [2] were -23.2% and -11.1%, respectively.
